EBV gp42 block: blocks Epstein-Barr virus glycoprotein 42 binding; inhibition, % (tested at 21.74 µM); AID 1085; 220,000 tested, 0.42% active; Q1HVG2; Fluorescence polarization binding assay, mP read-out; in the data active = inhibition above about 50%
Target sequence (Q1HVG2 whole entry, looked up): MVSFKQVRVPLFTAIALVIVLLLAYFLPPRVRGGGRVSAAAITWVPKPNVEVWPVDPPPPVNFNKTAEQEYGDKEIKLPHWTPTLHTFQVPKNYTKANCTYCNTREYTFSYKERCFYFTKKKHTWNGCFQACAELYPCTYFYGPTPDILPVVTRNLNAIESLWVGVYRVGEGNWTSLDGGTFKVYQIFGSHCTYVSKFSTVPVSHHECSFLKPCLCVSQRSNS
GLD-1 TGE inh: GLD-1-TGE RNA interaction inhibition (C. elegans) | 320,000 tested, 0.44% active | purified GLD-1 + fluorescein TGE RNA, fluorescence polarization | inhibition, % at 5.96 µM | AID 2280;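 active = percent inhibition above a per-plate cutoff, the plate mean of test compounds plus 3 SD, cut at about 30% in these data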
Target sequence (Q17339 whole entry, looked up): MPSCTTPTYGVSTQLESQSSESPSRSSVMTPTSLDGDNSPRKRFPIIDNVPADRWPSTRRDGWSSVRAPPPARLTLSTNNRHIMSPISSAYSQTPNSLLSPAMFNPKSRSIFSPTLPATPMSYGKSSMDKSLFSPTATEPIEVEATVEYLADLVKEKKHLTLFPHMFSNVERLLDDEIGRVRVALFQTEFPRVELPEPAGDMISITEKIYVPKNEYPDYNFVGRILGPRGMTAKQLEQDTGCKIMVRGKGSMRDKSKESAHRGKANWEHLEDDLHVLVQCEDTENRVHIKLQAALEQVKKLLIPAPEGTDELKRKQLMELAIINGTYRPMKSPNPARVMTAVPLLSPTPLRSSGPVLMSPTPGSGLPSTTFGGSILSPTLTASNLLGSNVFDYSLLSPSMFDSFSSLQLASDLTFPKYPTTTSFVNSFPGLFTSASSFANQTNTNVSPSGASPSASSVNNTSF
LANA-H2B inh: blocks KSHV LANA binding to histone H2A/H2B; cell-free LANA-H2A/H2B peptide, fluorescence polarization; Q9QR71; inhibition, % (concentration not given with the values); 320,000 tested, 0.6% active; in the data active = inhibition mostly above about 10%, no sharp cut-off; inactive = mostly below about 6.7%
Keap1-Nrf2 PPI: inhibitors of human Keap1-Nrf2 protein-protein interaction; Keap1 Kelch-Nrf2 peptide fluorescence polarization, 1536-well; inhibition, % at 9.4 µM; 340,000 tested, 0.15% active; AID 504523; in the data active = inhibition above about 12%;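 also: human Keap1 Kelch domain with fluorescein labeled Nrf2 9mer peptide probe; higher means more block of Keap1 binding to Nrf2 peptide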
C-LANA FP: KSHV C-LANA DNA binding inhibition; 340,000 tested, 0.078% active; inhibition, % at 9 µM; AID 504423; MBP-C-LANA/FAM-LBS DNA binding, fluorescence polarization;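 active = highest replicate inhibition at or above 60% at 9 µM, even if other replicates fall short; inactive = all replicates below 60% inhibition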
eLon inh: inhibitors of E. coli Lon protease | P0A9M0 | purified E. coli Lon protease, fluorescence polarization | inhibition, % at 7.94 µM | 360,000 tested, 0.42% active | AID 602123; in the data active = inhibition above about 13%, passing the limit was not always enough
Of the large screens only hits and unclear results are named; the others gave an inactive call. Sampled rows, rich in hits. Any-hit rate of the full collection: about 1.5%.

CCOC(=O)c1ccc(NS(=O)(=O)c2ccc3c(c2)oc(=O)n3C)cc1	LANA-H2B inh 32
O=C1Cn2c(nc3ccccc32)N1c1cccc(C(F)(F)F)c1	LANA-H2B inh 15.0
O=C(CSc1nnc(-c2ccccc2Br)o1)N1CCOCC1	LANA-H2B inh 20.3 (no result: EBV gp42 block)
O=C(O)c1nn(CCOc2ccc(Br)cc2)c(=O)c2ccccc12	LANA-H2B inh 13.2 (no result: EBV gp42 block)
COC(=O)C1(C(=O)OC)C/C=C\CCN(S(=O)(=O)c2ccccc2[N+](=O)[O-])CC1	none (no result: EBV gp42 block, GLD-1 TGE inh, LANA-H2B inh, Keap1-Nrf2 PPI, C-LANA FP)
CCCCC(CC)COC(=O)C(C#N)=C(c1ccccc1)c1ccccc1 (stereo unspecified)	LANA-H2B inh 14.9 (no result: EBV gp42 block)
CCN(CC)S(=O)(=O)c1ccc(C)c(NC(=O)COC(=O)[C@@H]2CCCN2C(=O)c2cccs2)c1	LANA-H2B inh 15
Cc1ccc(N(C(=O)C2CCC(=O)N2)C2(C(=O)NC3CCCC3)CCCCC2)cc1 (stereo unspecified)	none
C[C@H](CO)N1C[C@H](C)[C@@H](CN(C)C(=O)Nc2cc(F)ccc2F)Oc2ncc(-c3cccc(F)c3)cc2C1=O	none (no result: EBV gp42 block, GLD-1 TGE inh, LANA-H2B inh, Keap1-Nrf2 PPI, C-LANA FP)
CC1CCCC(C)N1C(=O)COC(=O)C12CC3CC(CC(Cl)(C3)C1)C2 (stereo unspecified)	LANA-H2B inh 17.1 (no result: EBV gp42 block)
COc1ccccc1NC(=O)c1c([N+](=O)[O-])cnn1C	LANA-H2B inh 15.3 (no result: EBV gp42 block)
CCOC(=O)C1CCN(C(=O)C2CCN(c3nn4c(=O)cc(C)nc4s3)CC2)CC1	none (no result: EBV gp42 block)
CC(=O)c1cccc(OC(=O)C2=CC=CN3CCS(=O)(=O)N=C23)c1	LANA-H2B inh 47 (no result: EBV gp42 block)
COc1ccc(CSc2nnc(C)s2)cc1F	LANA-H2B inh active
Cc1ccc(/C=C2/C(=O)c3ccc(C(=O)O)cc3C2=O)o1	none (no result: GLD-1 TGE inh, LANA-H2B inh)
CC[C@H]1c2[nH]c3ccccc3c2C[C@H]2C(=O)N(c3ccc(F)cc3)C(=O)N21	LANA-H2B inh active (no result: EBV gp42 block)
O=C(OCCNC(=O)c1cc2ccccc2oc1=O)c1cccnc1	LANA-H2B inh 49.7
CCN(CC)S(=O)(=O)c1ccc(C(=O)NCc2ccc3c(c2)cc(C)n3C)cc1	none
O=C(COC(=O)c1ccccc1C(=O)c1ccccc1)Nc1cccc([N+](=O)[O-])c1	none
CC(C)(C)c1ccc(C(=O)Oc2ccc3c(c2)OCC3=O)cc1	none
CCCCOC(=O)N/N=C/C=C/c1ccccc1	none
NS(=O)(=O)c1cnccc1Oc1cccc(Cl)c1	none (no result: EBV gp42 block)
COc1ccc(NC(=O)c2sc3nc(Cc4ccccc4)cc(C(F)(F)F)c3c2N)cc1OC	none
O=C(NCc1cccnc1)c1cc2ccccc2oc1=O	none
CN(C(=O)CCN1C(=O)S/C(=C\c2ccccc2)C1=O)C1CCS(=O)(=O)C1 (stereo unspecified)	LANA-H2B inh 17.8 (no result: EBV gp42 block)
CCN1CCN(C(c2ccccc2)c2nnnn2CCc2ccc(OC)c(OC)c2)CC1 (stereo unspecified)	LANA-H2B inh 15.0
Cc1cc(-c2nc3c4c5c(sc4[nH]c(=O)n3n2)CCC5)c(C)o1	EBV gp42 block 60
Cc1nn(C(=O)CNC(=O)c2ccccc2)c(C)c1C	LANA-H2B inh 9.6
CCOc1ccccc1Cn1c(=O)sc2ccccc21	LANA-H2B inh 37.1
CC(C)Cn1c(CCCNC(=O)c2ccc(F)cc2)nc2ccccc21	LANA-H2B inh 11.0
COc1cc(/C=C/C(=O)OCC(=O)NC(=O)NC(C)C)cc(S(=O)(=O)N2CCc3ccccc32)c1OC	LANA-H2B inh 26
CC(C)(C)c1ccc(C2=CSC3=NCCN23)cc1	none (no result: EBV gp42 block)
CCOC(=O)Cn1c(=O)c(-c2ccccc2N)nc2ccccc21	none
CCOC(=O)c1sc2nc3c(SCC(=O)O)cc(C(=O)c4cc(F)ccc4O)cn3c(=O)c2c1C	LANA-H2B inh 21.6
COc1cccc(NC(=O)CN(C)C(=O)c2csc3c2CCCC3)c1	none (no result: EBV gp42 block)
Cc1ccc(C(=O)/C=C/c2ccc(-c3ccc(C)cc3)o2)cc1	none
COc1cc(C2Nc3ccccc3NC3=C2C(=O)CC(C)(C)C3)cc(OC)c1OC (stereo unspecified)	none (no result: EBV gp42 block)
CCOc1ccc(Nc2nc(Nc3ccc(O)cc3)nc(C)c2[N+](=O)[O-])cc1	none
CC1CCC(C(C)C)C(OC(=O)CSc2nccc(=O)[nH]2)C1 (stereo unspecified)	none
COc1ccc2c(c1)/C(=C/c1cc(OC)c(OC)c(OC)c1)C(=O)N2	none (no result: EBV gp42 block, GLD-1 TGE inh, LANA-H2B inh)
C(CCN1CCOCC1)CN1CCOCC1	none (no result: EBV gp42 block, GLD-1 TGE inh, LANA-H2B inh, Keap1-Nrf2 PPI, C-LANA FP)
COc1cc(-c2c(C(C)=O)c(C)nc3c2C(=O)c2ccccc2-3)cc(OC)c1OC	none (no result: EBV gp42 block, GLD-1 TGE inh, LANA-H2B inh)
O=C(Cn1nc(Cc2cccnc2)c2ccccc2c1=O)Nc1ccccc1F	LANA-H2B inh 16
NC(=O)[C@@H]1CCCN1C(=O)c1ccc2nc(Cc3ccccc3F)oc2c1	none (no result: EBV gp42 block)
O=C(NNC(=O)c1sccc1-n1cccc1)c1cccc(Cl)c1	EBV gp42 block 67.2
COc1ccccc1N1CCN(C2CC(=O)N(c3ccccc3)C2=O)CC1 (stereo unspecified)	none (no result: EBV gp42 block)
CC(=O)Oc1ccc(C2OC(=O)c3ccccc3N2C(C)=O)cc1 (stereo unspecified)	none
O=c1sc2ccccc2n1Cc1ccccc1	none
O=C(CCc1nnc(CCC2CCCCC2)o1)NCCn1cccn1	LANA-H2B inh 15
CCN(CC(=O)Nc1ccc(NC(C)=O)cc1)CC(=O)Nc1ccccc1C(=O)c1ccccc1	LANA-H2B inh 10
COc1cc2c(cc1NC(=O)COC(=O)[C@@H](NC(=O)c1ccccc1)C(C)C)oc1ccccc12	LANA-H2B inh 25.3
CC1(C(=O)NCc2ccccc2)CCC(=O)N1CCOc1ccccc1 (stereo unspecified)	none (no result: EBV gp42 block, GLD-1 TGE inh, LANA-H2B inh, Keap1-Nrf2 PPI, C-LANA FP)
Cc1cc(NS(=O)(=O)c2ccc(NC(=O)c3cc4cc(Br)ccc4oc3=O)cc2)no1	EBV gp42 block 101.2
CCOC(=O)c1cc(NC(=O)c2ccco2)ccc1N1CCOCC1	none
C=C1c2cc(OC)ccc2NC(=O)N1CC	EBV gp42 block 51.7
CCCCn1c(N)c(N(CCOC)C(=O)C2CCCN(C(=O)c3ccc(Cl)cc3)C2)c(=O)[nH]c1=O (stereo unspecified)	none (no result: EBV gp42 block)
CC(=O)c1ccc2noc(-c3ccccc3)c2c1	none
CCOC(=O)c1ccc(NC(=O)c2nc[nH]c2C(=O)N[C@@H](C)CO)cc1	none (no result: EBV gp42 block, GLD-1 TGE inh, LANA-H2B inh, Keap1-Nrf2 PPI, C-LANA FP)
CN1CCN(C(=S)c2ccc(Br)cc2)CC1	none
COc1ccc(N2CCN(S(=O)(=O)c3cnc[nH]3)CC2)cc1	LANA-H2B inh 33
CC(C)CCCN1C(Nc2ccccc2)=NC[C@@H]1C	none (no result: EBV gp42 block)
CCN(CC)S(=O)(=O)c1ccc(C(=O)/C=C/c2ccc(-c3ccc([N+](=O)[O-])cc3)o2)cc1	EBV gp42 block 86
O=c1cc(CN2CCN(C/C=C/c3ccccc3)CC2)c2cc(O)c(-c3ccccc3)cc2o1	none

From PubChem BioAssay
